Measured values as given in the supplement of paper PMC6555819.

Tests used:
Test in all cases: PBM binding z-score (relative to random genomic background probes); higher = stronger binding; sequences stand for … in GC…GCGATTGACAGCGTAGAATGAAGG
[1] = system: RARb homodimer (NR concentration 270 nM)
Summary of the method: (§1)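 Binding z-scores take random background probes as their reference. They come from custom Agilent 4×180K protein-binding microarrays incubated 1 h with ligand-free nuclear receptor dimers, with antibodies against each partner (one per run) detecting binding. Scanned fluorescence was regression-normalized.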

[2] = system: RARg:RXRa (NR concentration 270 nM, RXRa partner concentration 90 nM)
Summary of the method: as §1

[3] = system: RARg homodimer (NR concentration 270 nM)
Summary of the method: as §1

[4] = system: RXRa DBDmut IVT, anti-RXR (DBD mutation: RXRa K156A/R161A, NR concentration 90 nM)
Summary of the method: as §1

[5] = system: RXRa homodimer (NR concentration 180 nM)
Summary of the method: as §1

[6] = system: THRa:RXRa (NR concentration 90 nM, RXRa partner concentration 90 nM)
Summary of the method: as §1

[7] = system: THRa homodimer (NR concentration 90 nM)
Summary of the method: as §1

[8] = system: VDR homodimer (NR concentration 270 nM)
Summary of the method: as §1

Sequence	PBM binding z-score [1]	PBM binding z-score [2]	PBM binding z-score [3]	PBM binding z-score [4]	PBM binding z-score [5]	PBM binding z-score [6]	PBM binding z-score [7]	PBM binding z-score [8]
ATATGTATGTTAAGGGTCATTCAGGTTGGTTCGC	3.82	3.82	2.66	2.29	4.3	3.36	1.54	3.48
CGTCCAACGTCAAAGGTCAGTGAAGAGATGACGG	4.22	4.66	5.08	0.458	5.09	2.5	0.106	0.685
TTACCAACGTGAAGGTCGTTGATCCCTCTGTAGA	1.24	0.301	0.15	0.665	1.17	1.04	0.438	1.3
CGTCCAAGGGCAGAGAGGTCAGTGAATGCCGAGT	4.03	3.5	4.06	1.49	2.27	2.68	0.704	3.19
CCTTACGGGTCACTGACAGTTTATAGCATTTGGA	3.2	5.31	4.77	2.11	5.48	2.74	0.505	1.42
GGAACGAGGGCGAGTTGATAGCAGAGTTTGATGG	-0.0873	-0.0842	0.176	1.73	0.0566	-0.305	-0.578	1.12
ATCTCTAGGTAACCAAGTTCAGTGAGTGCCGAAC	1.55	0.591	0.796	1.34	0.412	1.52	0.776	2.83
ATATGTAGGTTATCGGGTCATGCAGTTTGCGCAT	3.1	3.43	2.66	0.921	3.76	3.54	3.02	3
CAAGACAGGTGAGAAGGTAACTCAGCCTCGATTA	0.607	0.784	0.824	-0.536	0.481	0.413	0.475	-0.249
TCTCGGAGGATACGAAGGTCAGAGCTTTCCAGAG	2.95	1.93	2.03	0.133	1.65	1.57	-0.156	0.224
CCTACTGGGCTATTCAGAGGTCATTGATCATATG	3.63	3.55	2.52	1.07	3.56	3.16	1.28	3.02
ACTAGTTGGTCAGCTGAAGTCACACACAATTCGG	0.741	0.686	0.796	0.337	0.297	0.346	-0.0517	0.0981
TCTATTAGTTGAAGGGCTACCGACGAGTCCGTTT	0.0763	0.0303	0.0781	1.63	0.354	-0.151	-0.0569	1.04
CCTTACGGGACACGAGGTTATAGCACGACGAGCG	1.03	1.49	1.14	-0.0752	1.19	1.77	0.83	0.544
